From PubChem BioAssay (EPA / NIEHS)
Records with an inconclusive call do not appear. Calls of active or inactive are those of the source. Rule for the calls, unless noted: active = hit-call score of the fitted dose curve at least 0.9, where 1 is the maximum; inactive = score below 0.9.

How the values were obtained:
[1] = CCTE_Shafer_MEA_dev_firing_rate_mean: CCTE's Neural Network Formation Assay for Mean Firing Rate, Shafer Lab (AID 2284031);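 note: curve fitted for loss of firing so AC50 reflects decreased mean firing rate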
In short: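 Steps: seed rat cortical cells (1.5 x 10^5/well) with laminin on PEI-coated MEA; dose day 0; record DIV 5/7/9/12, full media and compound exchange after DIV 5 and 9 recordings; compute well-mean firing rate AUC.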

[2] = CCTE_Shafer_MEA_dev_per_burst_spike_percent: CCTE's Neural Network Formation Assay for Percent of Spikes in a Burst, Shafer Lab (AID 2284032);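 note: fitted as a decrease in burst spike percentage below DMSO baseline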
In short: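 Value is trapezoidal AUC over recordings on days 5, 7, 9 and 12 of the well-mean fraction of spikes falling in single-electrode bursts; rat cortical cultures exposed continuously from plating, treatment renewed DIV 5 and 9, fitted downward against DMSO.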

[3] = CCTE_Shafer_MEA_dev_active_electrodes_number: CCTE's Neural Network Formation Assay for Number of Active Electrodes, Shafer Lab (AID 2284040; active = hit-call score of the fitted dose curve at least 0.9, where 1 is the maximum;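 note: potency for loss of active electrodes versus DMSO so lower counts are hits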)
In short: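 Counts electrodes per well firing at least 5 spikes/min, recorded on days 5, 7, 9 and 12 in rat cortical cultures dosed continuously from plating (treatment refreshed DIV 5, 9). Value is the area under the curve over recordings, fitted downward relative to DMSO.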

[4] = CCTE_Shafer_MEA_dev_burst_rate: CCTE's Neural Network Formation Assay for Burst Rate, Shafer Lab (AID 2284042);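 note: potency for loss of burst rate below DMSO control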
In short: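 Cells plated, treated day 0; recorded DIV 5, 7, 9, 12; fed and re-treated DIV 5, 9. Endpoint: bursts per recording time, active-electrode well mean, trapezoidal AUC, fitted in decreasing direction against DMSO baseline.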

[5] = CCTE_Shafer_MEA_dev_bursting_electrodes_number: CCTE's Neural Network Formation Assay for Number of Bursting Electrodes, Shafer Lab (AID 2284043; active = hit-call score of the fitted dose curve at least 0.9, where 1 is the maximum;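 note: potency is for loss of bursting electrodes relative to DMSO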)
In short: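 Number of electrodes reaching ≥1 burst every 2 min was recorded at DIV 5, 7, 9 and 12 and collapsed as trapezoidal area under the curve. Cultures were rat cortical neurons on MEA plates, dosed continuously from plating with medium and treatment refreshed on DIV 5 and 9.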

[6] = CCTE_Shafer_MEA_dev_per_burst_interspike_interval: CCTE's Neural Network Formation Assay for Burst Interspike Interval, Shafer Lab (AID 2284044);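 note: potency for a decrease of within-burst interspike interval below DMSO level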
In short: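 Readout is the average time between spikes inside single-electrode bursts, taken as a well mean across bursting electrodes. Cortical neurons from rat developed networks on MEA plates under continuous 12-day exposure; recordings on days 5, 7, 9 and 12 were integrated by trapezoidal AUC.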

[7] = CCTE_Shafer_MEA_dev_burst_duration_mean: CCTE's Neural Network Formation Assay for Mean Burst Duration, Shafer Lab (AID 2284045)
In short: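 Mean single-electrode burst duration (first to last spike), averaged over bursting electrodes per well, then integrated as area-under-curve across recordings at days 5, 7, 9 and 12. Rat cortical cultures on MEAs, compound present from plating, refreshed at feeds.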

[8] = CCTE_Shafer_MEA_dev_interburst_interval_mean: CCTE's Neural Network Formation Assay for Mean Interburst Interval, Shafer Lab (AID 2284046);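 note: well-mean interburst interval of bursting electrodes as AUC over four recording days; curve fitted for decrease in interburst interval relative to DMSO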
In short: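 Developing rat cortical networks on 48-well MEAs receive compound from the day of plating. Burst intervals from each active electrode are averaged per well, and AUC over the recording days is fitted in the negative direction against DMSO.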

[9] = CCTE_Shafer_MEA_dev_network_spike_number: CCTE's Neural Network Formation Assay for Number of Network Spikes, Shafer Lab (AID 2284048);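 note: fit as a loss of signal meaning fewer network spikes than DMSO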
In short: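 Number of network spikes (coordinated firing across electrodes) recorded on days 5, 7, 9 and 12 and summarised as area under the curve. Rat cortical cultures on MEA, continuous compound exposure with full medium/treatment exchange at DIV 5 and 9.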

[10] = CCTE_Shafer_MEA_dev_network_spike_peak: CCTE's Neural Network Formation Assay for Mean Number of Electrodes in Network Spike, Shafer Lab (AID 2284049);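 note: fitted for loss of signal meaning fewer electrodes in network spikes than DMSO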
In short: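 Rat cortical primary culture, 1.5 x 10^5 cells/well, 48-well MEA (16 electrodes/well). Dosing day 0 through DIV 12, full media/compound exchange DIV 5, 9. AxIS adaptive spike detection; AUC over days 5/7/9/12; loss-of-signal vs DMSO.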

[11] = CCTE_Shafer_MEA_dev_spike_duration_mean: CCTE's Neural Network Formation Assay for Mean Spike Duration, Shafer Lab (AID 2284051);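 note: mean network spike duration pooled as area under curve over DIV 5 to 12 recordings; potency for a decrease in mean network spike duration versus DMSO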
In short: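 Readout is the average length of network spikes, clustered firing across electrodes, summed over DIV 5, 7, 9 and 12 as area under the curve. Neurons from rat cortex developed networks on MEA plates under continuous 12-day exposure.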

[12] = CCTE_Shafer_MEA_dev_network_spike_duration_std: CCTE's Neural Network Formation Assay for Standard Deviation of Network Spike Duration, Shafer Lab (AID 2284052);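 note: hits are decreases in network spike duration SD versus DMSO vehicle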
In short: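 Read-out is the trapezoidal area-under-the-curve across recordings made on days 5, 7, 9 and 12, fitted in the negative direction against DMSO baseline. Neurons were primary rat cortical cells treated from day 0, with treatment renewed at each feed.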

[13] = CCTE_Shafer_MEA_dev_per_network_spike_spike_number_mean: CCTE's Neural Network Formation Assay for Mean Number of Spikes in a Network Spike, Shafer Lab (AID 2284053);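 note: fitted as decrease in spikes per network spike relative to DMSO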
In short: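 Continuous twelve-day exposure of developing rat cortical networks grown over 16 microelectrodes per well; spontaneous firing is captured at four time points, and the per-network-spike spike number is integrated over development by trapezoidal AUC.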

[14] = CCTE_Shafer_MEA_dev_per_network_spike_spike_percent: CCTE's Neural Network Formation Assay for Percent of Spikes in a Network Spike, Shafer Lab (AID 2284054)
In short: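 Metric: fraction of spikes falling in a 0.05 s window at network-spike peaks. Recordings were made on days 5, 7, 9 and 12 and collapsed by trapezoidal AUC. Cultures were rat cortical neurons on MEA plates, dosed continuously from plating, re-dosed at media changes.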

[15] = CCTE_Shafer_MEA_dev_LDH: CCTE's Lactate Dehydrogenase Assay for Cytotoxicity in the Neural Network Formation Assay, Shafer Lab (AID 2284068; active = hit-call score of the fitted dose curve at least 0.9, where 1 is the maximum;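 note: exposure for twelve days from plating with re-dosing on DIV 5 and 9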)
In short: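 Cytotoxicity companion to network-formation recordings: rat cortical neurons received compound over 12 days of development, re-dosed at DIV 5 and 9 feeds. Viability was inferred from LDH enzyme activity relative to DMSO.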

[16] = CCTE_Shafer_MEA_dev_AB: CCTE's Alamar Blue Assay for Cytotoxicity in the Neural Network Formation Assay, Shafer Lab (AID 2284083; active = hit-call score of the fitted dose curve at least 0.9, where 1 is the maximum;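 note: resazurin reduction fluorescence as viability of cultured neurons; twelve days of exposure from plating with re-dosing on DIV 5 and 9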)
In short: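 Fluorescent resazurin reduction serves as the viability read-out, with DMSO as negative control and baseline. Cells were primary rat cortical neurons grown on MEA plates and dosed from day 0 to day 12, treatment renewed on DIV 5 and 9.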

[17] = CCTE_Shafer_MEA_dev_mutual_information_norm: CCTE's Neural Network Formation Assay for Mutual Information Normalization, Shafer Lab (AID 2284091);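 note: mutual information between electrodes summarised as area under curve across four recording days; potency is for a decrease in mutual information relative to DMSO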
In short: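 Shared information across electrodes, tracked on days 5, 7, 9 and 12 of network development and collapsed as trapezoidal area under the curve. Rat cortical cultures were treated continuously from plating, with treatment renewed at feeds on DIV 5 and 9; DMSO baseline, negative-direction fit.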

[18] = CCTE_Shafer_MEA_dev_correlation_coefficient_mean: CCTE's Neural Network Formation Assay for Mean Correlation Coefficient, Shafer Lab (AID 2284093);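 note: well mean pairwise spike train correlation integrated as AUC over recording days 5 to 12; potency fitted for loss of correlation relative to DMSO vehicle wells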
In short: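 Read-out: well-mean correlation coefficient of spike trains between electrode pairs, collapsed over four recording days as trapezoidal area-under-the-curve. Developing rat cortical neuron networks grown on MEAs received test chemical continuously from plating.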

[19] = IUF_NPC1b_proliferation_BrdU_72hr: Leibniz Research Institute for Environmental Medicine (IUF) 72-hour Neural Progenitor Cell Bromodeoxyuridine (BrdU) Proliferation Assay (NPC1b) (AID 2284207)
In short: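 Human fetal cortex-derived (GW 16-19) neural progenitor spheres, 0.25-0.35 mm, one per well in EGF/FGF proliferation medium, exposed to compound for 72 h at 37C, pH 7.2-7.6. BrdU incorporation over the final 16 h read by luminescence ELISA, relative to DMSO.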

[20] = CCTE_Mundy_HCI_Cortical_Synap_Neur_Matur_NeuriteSpotCountPerNeuriteLength: CCTE's Synaptogenesis and Neurite Maturation Assay in rat cortical cells for Neurite Spot Count per Neurite Length, Mundy Lab (AID 2284210)
In short: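 Synaptophysin spots per unit neurite length, measured by automated imaging of MAP2/synaptophysin/Hoechst-stained neurons. Cultures from rat cortex received chemical at DIV 7 with media change through DIV 12; glial growth arrested by AraC at DIV 5; DMSO baseline.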

[21] = CCTE_Mundy_HCI_Cortical_Synap_Neur_Matur_BPCount: CCTE's Synaptogenesis and Neurite Maturation Assay in rat cortical cells for Branch Point Count, Mundy Lab (AID 2284211)
In short: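 HCI read-out of branch points from MAP2/synaptophysin/Hoechst immunofluorescence; rat cortical cultures, AraC DIV 5, dosing DIV 7, fixed DIV 12; fit in positive direction vs DMSO baseline.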

[22] = CCTE_Mundy_HCI_Cortical_NOG_NeuriteCount: CCTE's Neurite Outgrowth Assay in rat cortical cells for Neurite Count, Mundy Lab (AID 2284212);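 note: cells fixed about two days after chemical exposure began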
In short: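 Rat cortical primary cells; compound added 2 h post-plating, 1/10 dilution of working solution. Anti-betaIII-tubulin/AF488 ICC; ArrayScan neurite count vs DMSO.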

[23] = CCTE_Mundy_HCI_Cortical_NOG_NeuriteLength: CCTE's Neurite Outgrowth Assay in rat cortical cells for Neurite Length, Mundy Lab (AID 2284213);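 note: neurites imaged about 48 to 50 h after chemical exposure began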
In short: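 First, rat primary cortical cells were plated and, 2 h later, given test chemical as a 1/10 dilution. Finally, βIII-tubulin immunostaining enabled automated imaging of neurite length.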

Measured: AC50

CC1(C)C(C=C(Cl)c2ccc(Cl)cc2)C1C(=O)OC(C#N)c1ccc(F)c(Oc2ccccc2)c1 (stereo not drawn)
inactive: [7] | [19] | [20]
active: [1] 4.24 µM | [2] 13 µM | [3] 12.8 µM | [4] 9.91 µM | [5] 12.9 µM | [6] 7.6 µM | [8] 13.6 µM | [9] 14.4 µM | [10] 13.1 µM | [11] 5.21 µM | [12] 6.89 µM | [13] 6.7 µM | [14] 23.3 µM | [15] 14.3 µM | [16] 17.1 µM | [17] 5.42 µM | [18] 12.8 µM | [21] 50 µM | [22] 39.1 µM | [23] 50 µM
